Test [1] concerns the target Protein phosphatase methylesterase 1 (Homo sapiens) (UniProt Q9Y570). The test can be described thus: human PME-1 methylesterase inhibition confirmation – biochemical, fluorescence polarization, FP-Rh probe, triplicate (AID 2171). As to conditions: recombinant PME-1, FP-Rh probe fluorescence polarization; at 5.9 µM; active compounds read high. Background: In fluorescence polarisation assays a small probe gives low polarisation when free and higher when bound to something large.

Test [2] in a line: blockers of IL-6 STAT3 signaling – U3A cells, luciferase, luminescence, confirmation (AID 1265;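 active = inhibition above the hit cutoff computed for the primary STAT3 screen, cut at about 44% in these data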). As to conditions: IL-6 STAT3 luciferase reporter, at 5.7 µM, active compounds read high. (In general: Reporter assays use an easily measured gene product as a stand-in for the process of interest.)
Test [3] can be described thus: inhibition of TNF-alpha-driven NF-kB transcription – cell-based, HEK293T, luciferase, TNF-alpha stimulus, counter-screen for STAT3 inhibitor project, confirmation (AID 1308;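 active = inhibition above the mean of solvent-only control wells plus 3 SD, cutoff set per campaign, cut at about 13% in these data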). As to conditions: HEK293T NF-kB luciferase reporter, TNF-alpha induced; at 5.7 µM; active compounds read high. For orientation: The purpose of a counterscreen is to sort out artefacts and off-target activity.

The nature of test [4]: inhibition of STAT1-driven transcription – cell-based, NIH 3T3, luciferase luminescence, IFN-gamma, counter-screen for STAT3 inhibitor project, confirmation (AID 1317;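 active = inhibition above the mean plus 3 SD of solvent-only control wells, limit set per screening run, cut at about 16% in these data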). The following applies: NIH 3T3 STAT1-luciferase reporter, IFN-gamma induced, at 5.7 µM, active compounds read high.
Test [5] in a line: StAR promoter reporter inhibitors, counter-screen for LRH-1 inverse agonist project, cell-based, luminescence, high throughput (AID 651611; in the data active = inhibition above about 28%). The following applies: StAR promoter luciferase reporter counterscreen, at 3.6 µM, active compounds read high.
Test [6] addresses Nuclear receptor subfamily 5 group A member 2 (Homo sapiens) (UniProt O00482). Description: NR5A2 activity suppression in reporter cells – cell-based, luminescence, confirmation (AID 651613; in the data active = inhibition above about 42%). The following applies: cell-based LRH-1 luciferase reporter, inverse agonism; at 3.6 µM; active compounds read high.
Test [7] has as its target Steroidogenic factor 1 (Homo sapiens) (UniProt Q13285). The test can be described thus: inverse agonism at SF1 nuclear receptor – cell-based, luminescence, high throughput, counter-screen for LRH-1 inverse agonist project (AID 651614; in the data active = inhibition above about 44%). As to conditions: cell-based SF1 luciferase reporter, at 3.6 µM, active compounds read high.
The nature of test [8]: compounds suppressing VP16-driven luciferase signal – cell-based, luminescence, high throughput, counter-screen for LRH-1 inverse agonist project (AID 651615; in the data active = inhibition above about 33%). As to conditions: Gal4-VP16 luciferase reporter cells, at 3.6 µM, active compounds read high.
A short description of test [9]: VP16-driven transactivation reporter suppression – cell-based, luminescence, HEK293, counter-screen for COUP-TFII antagonist project (AID 687007; in the data active = inhibition above about 13%). As to conditions: HEK293 Gal4-VP16 luciferase reporter, at 8.5 µM, active compounds read high.
The target in test [10] is COUP transcription factor 2 (Homo sapiens) (UniProt P24468). The test can be described thus: retest of COUP-TFII reporter suppressors – cell-based, luciferase reporter, HEK293, triplicate, confirmation (AID 687008;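 active = mean inhibition over three repeats above a set limit taken from the earlier primary screen, cut at about 38% in these data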). The following applies: HEK293 NGFI-A luciferase reporter, luminescence; at 8.5 µM; active compounds read high.
Sequence of COUP transcription factor 2 (Homo sapiens) (P24468 whole entry, looked up, the tested form may be a part): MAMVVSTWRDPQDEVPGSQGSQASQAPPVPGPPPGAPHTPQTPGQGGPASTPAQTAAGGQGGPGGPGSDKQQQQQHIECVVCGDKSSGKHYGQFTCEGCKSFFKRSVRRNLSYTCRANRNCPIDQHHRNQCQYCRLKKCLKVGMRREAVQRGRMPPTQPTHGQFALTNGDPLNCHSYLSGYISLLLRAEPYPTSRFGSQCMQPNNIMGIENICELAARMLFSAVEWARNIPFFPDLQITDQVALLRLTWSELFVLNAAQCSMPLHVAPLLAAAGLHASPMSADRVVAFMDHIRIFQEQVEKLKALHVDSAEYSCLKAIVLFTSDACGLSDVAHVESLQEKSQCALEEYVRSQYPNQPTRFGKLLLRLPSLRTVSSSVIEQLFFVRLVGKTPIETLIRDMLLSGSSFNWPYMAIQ
In test [11] the target is Nuclear receptor coactivator 3 (Homo sapiens) (UniProt Q9Y6Q9). The test can be described thus: NCOA3 GAL4-fusion reporter inhibition – cell-based, luminescence, quadruplicate, confirmation (AID 588792;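 active = mean inhibition over 43.08%, the solvent-only control mean plus 3 SD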). The following applies: HEK293 GAL4-SRC3 luciferase reporter, at 3.6 µM, active compounds read high.
Sequence of Nuclear receptor coactivator 3 (Homo sapiens) (Q9Y6Q9 whole entry, looked up, the tested form may be a part): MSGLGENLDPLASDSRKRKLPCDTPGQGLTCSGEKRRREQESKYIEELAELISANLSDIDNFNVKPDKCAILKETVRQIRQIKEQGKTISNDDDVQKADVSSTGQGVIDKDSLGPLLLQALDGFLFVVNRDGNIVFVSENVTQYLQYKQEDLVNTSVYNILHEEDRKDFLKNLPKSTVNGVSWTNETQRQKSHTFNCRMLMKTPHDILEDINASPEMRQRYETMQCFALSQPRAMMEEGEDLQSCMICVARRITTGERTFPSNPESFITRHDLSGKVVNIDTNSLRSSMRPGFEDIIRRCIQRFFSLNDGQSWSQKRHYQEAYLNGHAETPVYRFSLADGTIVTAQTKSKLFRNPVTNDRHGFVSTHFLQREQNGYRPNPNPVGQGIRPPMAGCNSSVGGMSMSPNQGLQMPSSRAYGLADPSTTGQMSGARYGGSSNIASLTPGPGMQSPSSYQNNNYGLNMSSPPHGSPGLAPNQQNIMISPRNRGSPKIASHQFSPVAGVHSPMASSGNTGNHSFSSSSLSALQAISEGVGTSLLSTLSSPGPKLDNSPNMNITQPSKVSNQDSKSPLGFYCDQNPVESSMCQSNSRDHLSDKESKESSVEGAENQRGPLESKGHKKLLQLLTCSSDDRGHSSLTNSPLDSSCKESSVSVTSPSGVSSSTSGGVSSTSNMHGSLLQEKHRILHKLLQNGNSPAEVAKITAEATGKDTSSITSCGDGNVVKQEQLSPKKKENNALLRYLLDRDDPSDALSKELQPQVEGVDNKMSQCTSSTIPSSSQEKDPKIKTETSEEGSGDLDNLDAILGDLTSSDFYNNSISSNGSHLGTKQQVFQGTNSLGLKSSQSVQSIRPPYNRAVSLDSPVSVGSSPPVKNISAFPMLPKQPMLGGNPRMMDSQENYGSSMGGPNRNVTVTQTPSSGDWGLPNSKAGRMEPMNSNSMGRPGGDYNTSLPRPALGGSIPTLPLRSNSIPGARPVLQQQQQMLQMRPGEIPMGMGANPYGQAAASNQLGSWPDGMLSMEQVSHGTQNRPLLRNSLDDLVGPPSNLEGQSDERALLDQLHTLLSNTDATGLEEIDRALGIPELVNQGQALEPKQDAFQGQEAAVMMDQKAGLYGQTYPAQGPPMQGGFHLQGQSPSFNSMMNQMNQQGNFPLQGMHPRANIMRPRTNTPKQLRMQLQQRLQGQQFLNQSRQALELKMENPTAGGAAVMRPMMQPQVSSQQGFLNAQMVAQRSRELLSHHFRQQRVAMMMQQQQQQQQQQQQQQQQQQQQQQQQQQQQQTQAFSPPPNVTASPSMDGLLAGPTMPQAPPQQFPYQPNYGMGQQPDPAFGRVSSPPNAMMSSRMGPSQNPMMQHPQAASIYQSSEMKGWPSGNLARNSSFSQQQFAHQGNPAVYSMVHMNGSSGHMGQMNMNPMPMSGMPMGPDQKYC
Test [12] has as its system transactivating tegument protein VP16 (Human herpesvirus 1), Gal4-VP16 luciferase reporter. Description: repression of VP16-driven luciferase reporter – cell-based, luminescence, high throughput, counter-screen for SRC3 inhibitor project (AID 588794; in the data active = inhibition above about 30%). As to conditions: mammalian cells, at 3.6 µM, active compounds read high.
Test [13] is described as follows: reduced OD of T4-infected AddAB+ E. coli – absorbance, E. coli V3065, T4 phage, triplicate, AddAB inhibitor project, confirmation (AID 488942;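 active = mean inhibition above a set limit taken from the earlier primary screen, cut at about 13% in these data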). As to conditions: E. coli V3065 expressing H. pylori AddAB, at 11.9 µM, active compounds read high.
A short description of test [14]: reduced OD of phage-infected RecBCD+ V66 E. coli – absorbance, mutant T4 phage, counter-screen for AddAB inhibitor project (AID 488955;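 active = mean inhibition above the mean of solvent-only control wells plus 3 SD, cut at about 4% in these data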). As to conditions: OD growth, at 11.9 µM, active compounds read high.
Test [15] is described as follows: bacterial growth inhibitors – absorbance, counter-screen for AddAB inhibitor project, confirmation (AID 488956; in the data active = inhibition above about 25%). The following applies: bacterial viability, absorbance (AddAB counterscreen); at 11.9 µM; active compounds read high.
Test [16] can be described thus: reduced OD of V66 E. coli with T4 gene 2 phage – absorbance, RecBCD inhibitor project, confirmation (AID 651982;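 active = mean inhibition over triplicates exceeding the hit threshold derived in the original primary screen, cut at about 11% in these data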). The following applies: E. coli V66 + T4 2- phage, growth OD; at 11.9 µM; active compounds read high.
Test [17] is described as follows: bacterial growth inhibition – absorbance, high throughput, counter-screen for RecBCD inhibitor project (AID 651983; in the data active = inhibition above about 20%). As to conditions: E. coli viability, absorbance (OD) growth; at 11.9 µM; active compounds read high.
Test [18] can be described thus: reduced optical density, T4-challenged addAB+ bacteria – absorbance, E. coli V3065, T4 phage, counter-screen for RecBCD inhibitor project, confirmation (AID 651984;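 active = mean inhibition above the solvent-only control wells' mean plus 3 SD, cut at about 22% in these data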). As to conditions: E. coli expressing H. pylori AddAB + T4 phage, OD growth; at 11.9 µM; active compounds read high.
Test [19] has as its target Nuclear receptor coactivator 1 (Homo sapiens) (UniProt Q15788). Description: NCOA1 GAL4-fusion reporter inhibition – cell-based, luminescence, quadruplicate, confirmation (AID 588820;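 active = mean inhibition above 46.68%, the untreated control wells mean plus 3 SD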). The following applies: HEK293 GAL4-SRC1 luciferase reporter, at 3.6 µM, active compounds read high.
Test [20] can be described thus: repression of VP16-driven luciferase reporter – cell-based, luminescence, high throughput, counter-screen for SRC1 inhibitor project (AID 588824; in the data active = inhibition above about 25%). As to conditions: cell-based VP16 transactivation luciferase luminescence; at 3.6 µM; active compounds read high.
The target of test [21] is Glutathione S-transferase omega-1 (Homo sapiens) (UniProt P78417). The test can be described thus: recombinant GSTO1 blockers, retest – biochemical, fluorescence polarization, triplicate, counter-screen for RBBP9 inhibitor project, confirmation (AID 2176;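 active = inhibition above the primary screen's cutoff, its mean inhibition plus 3 SD, cut at about 35% in these data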). The following applies: recombinant GSTO1, probe fluorescence polarization; at 5.96 µM; active compounds read high.
Sequence of Glutathione S-transferase omega-1 (Homo sapiens) (P78417 whole entry, looked up): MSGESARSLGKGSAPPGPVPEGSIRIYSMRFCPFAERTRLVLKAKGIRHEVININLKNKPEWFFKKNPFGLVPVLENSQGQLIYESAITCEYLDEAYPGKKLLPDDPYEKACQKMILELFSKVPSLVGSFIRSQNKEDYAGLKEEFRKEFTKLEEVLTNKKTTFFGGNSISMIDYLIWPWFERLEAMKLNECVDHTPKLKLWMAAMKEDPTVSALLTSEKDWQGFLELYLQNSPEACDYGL
Test [22] concerns the target Platelet-activating factor acetylhydrolase (Homo sapiens) (UniProt Q13093). Description: inhibition of plasma PAF acetylhydrolase – biochemical, fluorescence polarization, human, confirmation (AID 463230;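 active = mean inhibition of the triplicate above the hit cutoff set for the earlier primary screen, cut at about 25% in these data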). As to conditions: recombinant pPAFAH, FP-Rh probe fluorescence polarization; at 3.39 µM; active compounds read high.

Structures are written as SMILES. Unmarked numbers belong to inactive results. The list shows a part of the results. Active and inactive are the calls of the source.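 The calls were made as follows, unless noted: active = inhibition above the hit cutoff set in the earlier primary screen (cut at about 27% in these data); inactive = the rest.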

In general, inhibition refers to the relative decrease from the control value, in per cent.

Sequence of Steroidogenic factor 1 (Homo sapiens) (Q13285 whole entry, looked up, the tested form may be a part): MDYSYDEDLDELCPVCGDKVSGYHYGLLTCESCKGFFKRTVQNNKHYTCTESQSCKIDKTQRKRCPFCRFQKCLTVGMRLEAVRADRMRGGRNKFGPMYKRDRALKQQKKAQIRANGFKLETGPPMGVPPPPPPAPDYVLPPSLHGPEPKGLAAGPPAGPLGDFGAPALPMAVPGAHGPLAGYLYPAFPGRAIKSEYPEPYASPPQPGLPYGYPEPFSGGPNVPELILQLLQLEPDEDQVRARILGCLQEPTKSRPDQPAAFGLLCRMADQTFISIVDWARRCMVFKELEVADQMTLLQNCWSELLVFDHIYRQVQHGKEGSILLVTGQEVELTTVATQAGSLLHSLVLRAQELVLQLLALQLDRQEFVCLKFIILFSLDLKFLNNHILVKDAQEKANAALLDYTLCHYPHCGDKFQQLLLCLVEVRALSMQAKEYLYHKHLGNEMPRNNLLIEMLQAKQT
Sequence of Nuclear receptor subfamily 5 group A member 2 (Homo sapiens) (O00482 whole entry, looked up): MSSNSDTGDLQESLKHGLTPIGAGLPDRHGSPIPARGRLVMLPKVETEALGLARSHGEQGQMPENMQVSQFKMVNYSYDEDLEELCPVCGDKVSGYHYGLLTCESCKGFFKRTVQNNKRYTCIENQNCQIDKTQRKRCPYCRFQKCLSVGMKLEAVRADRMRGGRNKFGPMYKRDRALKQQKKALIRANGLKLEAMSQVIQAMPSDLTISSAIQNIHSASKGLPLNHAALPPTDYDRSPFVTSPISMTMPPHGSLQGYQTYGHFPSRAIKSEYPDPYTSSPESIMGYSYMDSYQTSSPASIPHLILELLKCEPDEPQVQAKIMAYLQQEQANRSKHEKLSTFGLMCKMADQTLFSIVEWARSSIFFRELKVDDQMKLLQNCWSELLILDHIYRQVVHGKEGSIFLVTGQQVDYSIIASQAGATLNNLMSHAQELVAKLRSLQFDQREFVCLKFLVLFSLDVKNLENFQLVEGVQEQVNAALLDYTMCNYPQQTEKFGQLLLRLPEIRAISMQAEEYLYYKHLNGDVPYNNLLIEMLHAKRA
Sequence of Protein phosphatase methylesterase 1 (Homo sapiens) (Q9Y570 whole entry, looked up): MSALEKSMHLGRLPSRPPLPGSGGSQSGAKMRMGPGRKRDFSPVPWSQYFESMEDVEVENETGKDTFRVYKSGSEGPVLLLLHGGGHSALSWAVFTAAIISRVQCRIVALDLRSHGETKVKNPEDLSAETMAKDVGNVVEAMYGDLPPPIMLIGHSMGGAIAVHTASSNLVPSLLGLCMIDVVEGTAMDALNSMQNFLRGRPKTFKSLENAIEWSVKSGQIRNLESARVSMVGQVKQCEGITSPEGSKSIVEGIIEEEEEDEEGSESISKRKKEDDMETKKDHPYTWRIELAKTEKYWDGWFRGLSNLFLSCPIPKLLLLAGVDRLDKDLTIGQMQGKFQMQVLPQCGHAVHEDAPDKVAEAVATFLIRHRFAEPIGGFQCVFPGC
Sequence of Platelet-activating factor acetylhydrolase (Homo sapiens) (Q13093 whole entry, looked up): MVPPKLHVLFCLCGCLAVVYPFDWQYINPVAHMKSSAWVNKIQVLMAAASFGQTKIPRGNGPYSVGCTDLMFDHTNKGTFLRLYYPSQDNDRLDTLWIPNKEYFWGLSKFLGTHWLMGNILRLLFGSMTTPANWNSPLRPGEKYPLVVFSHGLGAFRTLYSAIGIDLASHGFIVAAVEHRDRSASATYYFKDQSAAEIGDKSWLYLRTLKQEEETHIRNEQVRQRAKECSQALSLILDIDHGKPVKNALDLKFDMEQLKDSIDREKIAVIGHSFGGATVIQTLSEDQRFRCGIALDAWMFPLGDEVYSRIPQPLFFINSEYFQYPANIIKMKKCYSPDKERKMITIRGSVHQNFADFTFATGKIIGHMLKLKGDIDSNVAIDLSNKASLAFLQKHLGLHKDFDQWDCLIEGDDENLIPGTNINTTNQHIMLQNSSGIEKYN

Consider `Cc1ccc(S(=O)(=O)N2CCCCC2)cc1NC(=O)CN1CC=C(c2ccccc2)CC1`, for which, in test [1], the inhibition was 85.5% (active).

For the compound `NP(=O)(OCC(F)(F)F)Oc1ccc(Cl)cc1` (centres undefined), the inhibition in test [1] is 30.6% (active).

Take `CC1=CC(=Cc2sc3ccccc3[n+]2C)C=C(C)O1`: the inhibition in [2] is 77.1% (active); in test [3], 22.8% (active); in test [4], 22.2% (active); in [5] it was 50.2% (active); in test [6], 105% (active); in test [7] it was 80.4% (active). The inhibition is 87.6% (active) in [8], 8.63% in test [9] and 55% (active) in test [10].

For `Cn1ncnc2c(=O)n(C)c(=O)nc1-2`, the inhibition is 43.2% (active) in [1]; 76.9% (active) in test [5]; 92.6% (active) in [6]; 84.3% (active) in test [7]; 87.6% (active) in test [8].

On to `CC(=NCc1ccc2c(c1)OCO2)c1c(O)n(-c2ccccc2)c(=O)[nH]c1=O`, for which the inhibition was -6% in test [11] and 13.8% in test [12].

As for `O=[N+]([O-])c1cnc2ccc3ccccc3c2c1`, the inhibition in test [13] was 103% (active); in test [14], 21.8% (active); in test [15], 63.5% (active); in [16] it was 18.2% (active); in test [17] it was 20.3% (active); in [18], 76.8% (active).

For the compound `NP(=O)(Oc1ccc(Cl)cc1)Oc1ccc(Cl)cc1`, the inhibition in test [1] was 63.4% (active).

Consider `CNc1ccc2nc3ccccc3[n+](C)c2c1`, for which the inhibition in [1] was 61.7% (active); in test [19], -4.23%; in [20] it was 3.25%.

Take `COc1ccc(C(O)P(=O)(Oc2ccccc2)Oc2ccccc2)cc1` (centres undefined): in test [1], the inhibition is 42.8% (active).

`CC/C(=N\Nc1ccccc1)c1c(O)[nH]c(=O)[nH]c1=O`: the inhibition in test [11] was 14.7%; in test [12], 20.4%.

In the case of `O=c1[nH]c2ccccc2n1C1CCN(C(c2nnnn2Cc2ccccc2)C2CC2)CC1` (centres undefined), the values for the inhibition in test [11] and in test [12] were 22.8% and 20.9%, respectively.

Turning to `N#Cc1ccccc1Cn1cc(C(=O)C2CC2)c2ccccc21`, the inhibition in test [1] was 66.3% (active).

For the compound `CN(C)S(=O)(=O)c1cc(C(=O)N2CCC(C(=O)O)(c3ccccc3)CC2)ccc1Cl`, the values for the inhibition in [13], in [14] and in [15] were 85.5% (active), 1.24% and 26.1% (active), respectively.

Consider `O=c1c2ccccc2nc(/C=C/c2ccc(O)c(O)c2)n1-c1ccccc1`, for which the inhibition in [1] is -7.92%.

Take `CCOC(=O)c1c(NS(=O)(=O)c2ccccc2)n(CCCOC)c2nc3ccccc3nc12`: the inhibition in test [1] was 0.94%.

For the compound `Cc1cc(Br)c(NC(=O)CN2CC=C(c3ccccc3)CC2)c(Br)c1`, in test [1], the inhibition is 44.9% (active).

In the case of `O=c1[nH]c(=S)[nH]c(O)c1N=Nc1ccc(S(=O)(=O)N2CCc3ccccc32)cc1`, the inhibition was 46% (active) in [1]; 35% (active) in test [5]; 49.8% (active) in [6]; 47.9% (active) in test [7]; 7.96% in test [8].

For the compound `CC1Oc2cc3c(-c4c(O)cc(O)c5c(O)c6c(cc45)OC(C)C(C)C6=O)c(O)cc(O)c3c(O)c2C(=O)C1C` (centres undefined), in test [1], the inhibition is 53.6% (active).

`CCNc1nc2[nH]c(=O)c3c(c2s1)OC(N)=C(C#N)C3c1cccs1` (centres undefined): in test [21], the inhibition was 7.87%.

Consider `CC(=O)c1ccc2c(c1)C1C(Cl)C(Sc3ccccc3[N+](=O)[O-])CC1C(C(=O)O)N2` (centres undefined), for which, in [1], the inhibition was 25.9%.

As to `O=P(CCl)(Nc1ccccc1)C(Cl)(Cl)Cl` (centres undefined), in test [1], the inhibition is 45.2% (active).

For `COC(=O)c1nc(-c2ccc3c(n2)C(=O)C(N)=C(OC)C3=O)c(N)c(-c2ccc(OC)c(OC)c2O)c1C`, the inhibition in test [1] is 67.4% (active).

Regarding `C[n+]1c(-c2ccccc2)c2cc(N)ccc2c2ccc(N)cc21`, the inhibition in test [1] was 83.5% (active).

On to `O=C1CC(=O)N(Cc2ccccc2)C(=O)N1CCCCCCN1C(=O)CC(=O)N(Cc2ccccc2)C1=O`, for which the inhibition in test [22] is 4.95%.

In the case of `CC(=C1C(=O)c2ccccc2C1=O)N1CCN(CCN=Cc2c(O)n(C)c(=O)n(C)c2=O)CC1`, the inhibition in test [11] is -8.5%; in test [12], -5.29%.

For `COC(=O)[C@@H]1[C@@H](C(=O)OC)C2(c3ccccc3-c3ccccc32)N(c2ccc(Cl)cc2)N1C#N`, the inhibition in test [11] is -0.96%; in test [12] it was 30.6% (active).

Take `CCN(CC)S(=O)(=O)c1cc(NC(=O)C(C)N2CC=C(c3ccccc3)CC2)ccc1C` (centres undefined): the inhibition in [1] is 43.7% (active).

As to `CC(=O)c1ccc2c(c1)C1C(Cl)C(Sc3ccccc3[N+](=O)[O-])CC1C(c1ccccc1)N2` (centres undefined), the inhibition in test [1] is 23.8%.

Regarding `Cc1cc2c(C(C)C)c(O)c(O)c(C=O)c2c(O)c1-c1c(C)cc2c(C(C)C)c(O)c(O)c(C=O)c2c1O`, the figures for the inhibition in [11] and in [12] were 5.58% and 22.2%, respectively.

As for `Cc1nn(-c2ccccc2)c(C)c1NC(=O)COC(=O)Cc1ccccc1`, the inhibition in test [22] was 43.1% (active).

Regarding `O=c1[nH]c(=S)[nH]c(O)c1N=Nc1cc(S(=O)(=O)Nc2ccc(Cl)cc2)ccc1Cl`, the inhibition in [1] was 40.5% (active).

For `COC1=CC2C3Cc4ccc(OC)c(O)c4C2(CCN3C)CC1=O` (centres undefined), the results for the inhibition in [11] and in [12] were 7% and 11.3%, respectively.
